Screening results from PubChem BioAssay.
TDP1 block: qHTS Assay for Inhibitors of Tyrosyl-DNA Phosphodiesterase (TDP1); Tyrosyl-DNA phosphodiesterase 1 (Homo sapiens), Q9NUW8; recombinant TDP1, AlphaScreen DNA substrate cleavage; Potency, µM (top dose mostly 130 µM), most hits filed as inhibitors; 350,000 compounds, 0.28% hits; AID 485290, 2010; note: nearly all actives have a fitted effect of over 40% in size
Target sequence (Q9NUW8 whole entry, looked up): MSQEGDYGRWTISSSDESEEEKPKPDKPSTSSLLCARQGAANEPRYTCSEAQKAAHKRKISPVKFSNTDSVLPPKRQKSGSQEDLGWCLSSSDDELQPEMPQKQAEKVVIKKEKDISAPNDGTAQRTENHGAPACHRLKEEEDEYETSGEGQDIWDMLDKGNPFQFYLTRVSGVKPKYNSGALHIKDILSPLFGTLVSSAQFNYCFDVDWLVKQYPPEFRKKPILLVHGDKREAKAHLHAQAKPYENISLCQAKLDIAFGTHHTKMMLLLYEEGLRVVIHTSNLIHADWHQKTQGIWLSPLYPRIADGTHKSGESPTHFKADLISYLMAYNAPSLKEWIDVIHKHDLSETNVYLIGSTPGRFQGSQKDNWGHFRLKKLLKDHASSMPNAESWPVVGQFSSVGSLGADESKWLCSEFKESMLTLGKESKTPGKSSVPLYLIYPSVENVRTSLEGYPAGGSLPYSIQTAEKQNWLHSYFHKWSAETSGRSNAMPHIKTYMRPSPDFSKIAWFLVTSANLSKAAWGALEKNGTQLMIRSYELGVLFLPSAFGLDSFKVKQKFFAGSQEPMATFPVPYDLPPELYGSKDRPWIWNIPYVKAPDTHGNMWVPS
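AlphaScreen read-out: signal falls as enzyme removes the 3' tyrosine-FITC from a 5'-biotinylated DNA oligo (15 nM, 5 min, RT). Enzyme was E. coli-made recombinant Tdp1 at 1 nM, exposed to compound for 15 min beforehand; beads 10 ug/ml, 10 min.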
IL-1B inflam inh: qHTS for Inhibitors of Inflammasome Signaling: IL-1-beta AlphaLISA Primary Screen; THP-1 LPS/ATP IL-1B secretion, AlphaLISA, 16 h; stronger effect = lower value; activity change, % at 57.5 µM; 360,000 compounds, 4.7% hits; AID 743279, 2014; in the data active = activity change below about -50%; inconclusive = mostly about -30% to -49%
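Secreted IL-1B measured by AlphaLISA bead assay after 16 h compound exposure of THP-1 cells; compounds (final up to 57.5 uM) added 1 h before LPS (250 ng/mL) and ATP (1.25 mM) stimulation; lower signal means less secretion.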
Giardia killer: Small Molecules that selectively kill Giardia lamblia: qHTS. Giardia lamblia trophozoite viability. activity change, % at 7.66 µM, hits read low. 340,000 compounds, 0.15% hits; in the data active = activity change below about -80%; inconclusive = between about -30% and that limit;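 note: parasites exposed to compound for two days anaerobically before the ATP read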
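Compounds were tested on trophozoites seeded at 100 cells/well and held 48 hrs at 37 deg C anaerobically. An ATP-based luminescent kit measured the remaining live cells.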
DT40 TDP1 CPT: qHTS for Inhibitors of human tyrosyl-DNA phosphodiesterase 1 (TDP1): qHTS in cells in presence of CPT | chicken DT40 Tdp1-/-;hTDP1 cells + 20 nM CPT, ATP luminescence, 48 h | Potency, µM (doses to about 46.2 µM), actives largely listed as inhibitors | 420,000 compounds, 12% hits; note: nearly all actives have a fitted effect of over 55% in size
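Chicken DT40 Tdp1-/- cells complemented with human TDP1, 400 cells/well, exposed to compounds plus 20 nM camptothecin for at least 48 h at 37 C; viability read as ATP content by CellTiter-Glo luminescence.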
TDP1 cell noCPT: qHTS for Inhibitors of human tyrosyl-DNA phosphodiesterase 1 (TDP1): qHTS in cells in absence of CPT; DT40 Tdp1-/- hTDP1 cells, no CPT, ATP luminescence, 48 h; Potency, µM (titrated, usually from 46.2 µM), usual class: inhibitors; 420,000 compounds, 15% hits; AID 686978, 2013; note: nearly all actives have a fitted effect of over 55% in size
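Stably hTDP1-transfected Tdp1-null chicken DT40 cells were treated with library compounds minus camptothecin and grown for at least 48 hr at 37 °C, after which cellular ATP was quantified by luminescence.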
ELG1 repair inh: qHTS screen for small molecules that inhibit ELG1-dependent DNA repair in human embryonic kidney (HEK293T) cells expressing luciferase-tagged ELG1; AID 504467, 2011; 330,000 compounds, 2.3% hits; HEK293T ELG1-luciferase reporter, luminescence, 16 h; DNA damage induced by 5-fluorouridine; Potency, µM (highest dose often 46.1 µM), hits mostly inhibitors; note: nearly all actives have a fitted effect of over 55% in size
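Reporter activity after DNA damage by 5-fluorouridine is monitored. Compound-treated cells incubate 16 hr at 37 °C, then ONE-Glo is added for 30 min before luminescence reading.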
Hits are given with their value; i = inactive; ? = inconclusive; nt = no result given; ! = not confirmed by another sample; [ ] = remark or other dose. Rows were chosen to be rich in hits. Some 19% of all compounds tested hit in one or more screens of this group. Unless noted, calls come from the whole dose curve; as a rule, active = well fitted curve in the direction sought with a large enough effect; inconclusive = small, poorly fitted or top-dose-only effect, or another doubt; inactive = no such curve, though single readings can be large; an effect the other way counts as inactive or inconclusive.

SMILES	TDP1 block	IL-1B inflam inh	Giardia killer	DT40 TDP1 CPT	TDP1 cell noCPT	ELG1 repair inh
COCCn1c(SCC(=O)Nc2cc(C)on2)nc2c([nH]c3ccccc32)c1=O	nt	i	nt	?	?	nt
COC(=O)NCc1ccc(Cl)c(Cl)c1	i	i	i	?	i	i
O=c1c2sc3ccccc3c2n(Cc2ccc(Cl)cc2)c(=O)n1Cc1ccco1	i	nt	nt	?	8.2µM	nt
COc1ccc(C(=O)NCCS(=O)(=O)N2CCc3ccccc3C2)cc1OC	i	i	i	i	i	i
Cc1ccc2c(c1)C(=O)C(=O)N2Cc1ccc(F)cc1	i	i	i	0.731µM	0.92µM	?
CCOC(=O)COc1ccccc1/C=C1\NC(=O)NC1=O	i	-91	i	i	i	i
O=C1c2cc(Cl)ccc2OC2(CCNCC2)C12CC(c1ccccc1)=NO2 (stereo unspecified)	i	?	i	20.6µM	16.4µM	i
Cc1ccc(-n2ncc(C(=O)N3CCN(C4CCCCC4)CC3)c2C2CCN(C(=O)OC(C)(C)C)CC2)cc1	i	nt	nt	?	?	nt
Cc1ccc([N+](=O)[O-])cc1NC(=S)NC(=O)c1c(Cl)cnn1C	i	i	i	i	i	i
O=C(N/N=C/C(Cl)=C\c1ccccc1)c1cccs1	i	i	i	?	9.2µM	?
COC(=O)c1cccc(OCC(O)Cn2cnc3cc(C)c(C)cc32)c1 (stereo unspecified)	i	i	i	?	?	?
CCn1nc(C)c(CNCc2cn[nH]c2-c2cc3ccccc3o2)c1C	nt	i	i	i	i	i
CCCN1CCC(=O)N([C@H](CSc2ccccc2)CC(C)C)CC1	nt	i	i	?	?	i
COc1cccc(CNC(=O)Cn2ncn3nc(-c4cccs4)cc3c2=O)c1	i	nt	nt	?	?	nt
O=C1Cc2ccccc2C(=O)N1c1ccc(F)cc1Cl	i	i	i	?	16µM	i
CCN1C(=O)CSC1=NC12CC3CC(CC(C3)C1)C2	i	-65.8	i	?	?	i
O=C(NC(=S)Nc1nc2c(s1)CCCC2)c1ccc(C(=O)c2ccccc2)cc1	i	i	i	i	i	?
CCOc1ccc2nc(/N=C/c3c(C)[nH]n(-c4ccccc4)c3=O)sc2c1	i	i	i	?	?	?
CCOC(=O)c1cccc(NC(=O)c2cc3cc4cc(OC)ccc4nc3s2)c1	i	nt	nt	?	?	nt
Cc1noc(NS(=O)(=O)c2ccc(NC(=O)c3ccc(N4C(=O)c5ccccc5C4=O)cc3)cc2)c1C	50µM	i	i	i	i	i
CCN(CC)C(=O)[C@H]1C[C@H](CC(=O)NCc2ccc(OC)c(OC)c2)C(=O)N2CCc3c([nH]c4ccc(Cl)cc34)[C@]12C	i	i	i	?	23.1µM	?
Cc1cccc(Nc2nnc(SCC(=O)NC3CCCc4ccccc43)s2)c1C (stereo unspecified)	i	?	i	15µM	8.2µM	?
Cc1cc(OCC(=O)Nc2ccccn2)c2c(C)cc(=O)oc2c1	i	-54	i	i	?	?
Cc1c(C(=O)OC2CCCCCC2)[nH]c2c1C(=O)CC(c1ccc(Cl)cc1)C2 (stereo unspecified)	i	nt	nt	i	i	nt
O=c1c2ccccc2sn1-c1ccc(S(=O)(=O)N2CCCCC2)cc1	i	-91	i	2.1µM	16µM	nt
SMILES	TDP1 block	IL-1B inflam inh	Giardia killer	DT40 TDP1 CPT	TDP1 cell noCPT	ELG1 repair inh
N/C(COc1ncn(-c2ccccc2)n1)=N\S(=O)(=O)c1ccc(Cl)cc1Cl	i	i	i	?	i	16µM
CN1C(=O)C2(c3ccccc31)N(c1cccc(F)c1)C(=O)CS2(=O)=O (stereo unspecified)	i	nt	nt	i	i	nt
COc1ccc(NC(=O)Cc2cccc3ccccc23)cc1	i	i	?	i	i	i
Cc1ccc(NC(=S)NCC(O)c2ccccc2)c(C)c1 (stereo unspecified)	nt	i	i	?	i	i
CC1(C(=O)Nc2cccc(Oc3ccccc3)c2)CCN1Cc1cc2ccccc2o1 (stereo unspecified)	nt	i	nt	23.1µM	?	nt
CC(C)=CC(O)C/C(C)=C/COc1ccc2ccc(=O)oc2c1 (stereo unspecified)	nt	?	i	7.3µM	9.2µM	i
COc1ccc(C2C(C(=O)N3CCN(c4ccccc4)CC3)c3ccccc3C(=O)N2C)cc1 (stereo unspecified)	i	i	i	i	?	21µM
O=c1c2ccccc2[nH]c(=S)n1CCCN1CCC(Cc2ccccc2)CC1	nt	i	i	?	?	i
Cc1cc(C)n(CC(C)NCc2cn[nH]c2-c2cccc3ccccc23)n1 (stereo unspecified)	i	i	i	?	18µM	i
COc1ccccc1CNC(=O)c1oc2ccccc2c1C	i	i	i	i	i	i
CCOc1ccc(-c2cnc(NCc3cccc4ccccc34)n2CCOC)cc1	i	-94.9	i	?	4.61µM	i
CCCCC1(COC(=O)CCC(=O)O)C(=O)N(c2ccccc2)N(c2ccccc2)C1=O	i	i	i	0.0023µM!	?	i
Cc1[nH]c2ccccc2c1C(O)CN1CCN(c2cccc(C(F)(F)F)c2)CC1 (stereo unspecified)	i	-103	i	23µM	18µM	15µM
O=C(CNC(=O)c1ccc(Cl)cc1)OCc1cc(=O)n2nc(C3CC3)sc2n1	i	nt	nt	i	i	nt
Cn1c(N=Nc2ccccc2)nc2ccccc21	i	i	?	8.2µM	7.31µM	?
Cc1cc(C(C)(C)C)oc1C(=O)N(CC(=O)NC1CCCC1)c1c(C)cccc1C	i	i	i	11.6µM	5.17µM	i
COc1ccc2cc(CCC(C)=O)ccc2c1	i	i	i	i	i	nt
CCOC(=O)N1CCc2c(sc3c2c(=O)n(-c2ccc(Cl)cc2)c(=O)n3CC(C)C)C1	i	nt	nt	i	i	nt
Cc1cc(N2CC(C)OC(C)C2)nc2ccccc12 (stereo unspecified)	i	i	i	i	?	i
COc1ccccc1NS(=O)(=O)c1cc(NC(=O)c2ccncc2)ccc1N1CCOCC1	i	i	i	11.6µM	11.6µM	i
COc1ccc(N(C(=O)CSCC(=O)Nc2cc(C)on2)C(C(=O)NC2CCCCC2)c2ccc(O)c(O)c2)cc1 (stereo unspecified)	i	i	i	i	?	i
Cn1c(=S)c2[nH]c(SCCN3CCCC3)nc2n(C)c1=O	i	i	i	?	23µM	?
CC(=O)N1CCc2nc3sc(C(=O)c4ccc(F)cc4)c(N)c3c(C(F)(F)F)c2C1	i	nt	nt	?	21µM	nt
CCCCN(C)C(=O)CSc1c2c(nc3ccc(Cl)cc13)CCCC2	i	nt	nt	?	?	nt
N[C@@H](CO)c1nnc([C@H](Cc2ccc(O)cc2)NC(=O)C2CCNCC2)o1	i	i	i	i	i	i
O=C(Nc1nc2c(F)cc(F)cc2s1)c1ccc2c(c1)OCCO2	44.7µM	nt	nt	i	i	nt
